Source: PubChem BioAssay (EPA / NIEHS)
Values joined by “and” are separate entries in the source; they are usually repeats but may differ in a detail not shown here. Equal entries are not always repeated. More than one record can exist for a structure, and the calls need not agree. Active and inactive are the calls of the source. The calls were made as follows: active = hit-call score of the fitted dose curve at least 0.9, where 1 is the maximum; inactive = score below 0.9.

Experiments:
Settings in all cases: mRNA level, 48 h; actives raise or lower the signal
[1] = read-out: Keratin 19 (KRT19), KRT19 (gene 3880); experiment: LTEA_HepaRG_KRT19: Life Technologies and Expression Analysis (LTEA) Assay for Keratin 19 (KRT19) using HepaRG (AID 2283512)
Method in brief: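 HepaRG, 48 h chemical exposure, 8-pt half-log CRC from 100 uM, 0.5% DMSO vehicle, duplicates. Readout: TaqMan qRT-PCR of KRT19 mRNA, housekeeping-normalized (ACTB/GAPDH/POLR2A). Bidirectional fit vs DMSO baseline.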

[2] = read-out: JUN Transcription Factor, JUN (gene 3725); experiment: LTEA_HepaRG_JUN: Life Technologies and Expression Analysis (LTEA) Assay for JUN Transcription Factor using HepaRG (AID 2283513)
Method in brief: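 Gene-expression endpoint: JUN mRNA (qRT-PCR, normalized to three reference genes) in HepaRG cultures treated 48 h with chemicals, duplicate wells, 100 uM maximum with half-log dilutions; bidirectional fitting relative to 0.5% DMSO.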

[3] = read-out: Lipase C (LIPC), LIPC (gene 3990); experiment: LTEA_HepaRG_LIPC: Life Technologies and Expression Analysis (LTEA) Assay for Lipase C (LIPC) using HepaRG (AID 2283514)
Method in brief: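 LIPC expression was quantified by qRT-PCR against three housekeeping genes (ACTB, GAPDH, POLR2A). Differentiated human HepaRG cells received eight half-log doses (top 100 uM, 0.5% DMSO) in duplicate for 48 h; fitting bidirectional relative to DMSO.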

[4] = read-out: Lipoprotein lipase (LPL), LPL (gene 4023); experiment: LTEA_HepaRG_LPL: Life Technologies and Expression Analysis (LTEA) Assay for Lipoprotein lipase (LPL) using HepaRG (AID 2283515)
Method in brief: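 LPL transcript levels quantified by TaqMan qRT-PCR against three housekeeping genes after 48 h chemical treatment of HepaRG cells. Eight-point half-log series from 100 uM in 0.5% DMSO, tested in duplicate; bidirectional fitting versus vehicle.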

[5] = read-out: MicroRNA 122 (MIR122), gene 406906; experiment: LTEA_HepaRG_MIR122: Life Technologies and Expression Analysis (LTEA) Assay for MicroRNA 122 (MIR122) using HepaRG (AID 2283516); also: the transcript read is the microRNA miR-122
Method in brief: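 Changes in transcript abundance, up or down relative to 0.5% DMSO vehicle, were scored after 48 h chemical treatment of HepaRG cells (maximum 100 uM). Quantification used TaqMan qRT-PCR normalized to housekeeping genes.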

[6] = read-out: matrix metalloproteinase-10 (MMP10), MMP10 (gene 4319); experiment: LTEA_HepaRG_MMP10: Life Technologies and Expression Analysis (LTEA) Assay for matrix metalloproteinase-10 (MMP10) using HepaRG (AID 2283517)
Method in brief: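 Expression measured by TaqMan qRT-PCR with ACTB/GAPDH/POLR2A normalisation after 48 h chemical exposure of HepaRG cells. Eight half-log concentrations, top 100 uM, 0.5% DMSO vehicle, duplicates; gain or loss fitted against vehicle.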

[7] = read-out: MYC, MYC (gene 4609); experiment: LTEA_HepaRG_MYC: Life Technologies and Expression Analysis (LTEA) Assay for MYC using HepaRG (AID 2283518)
Method in brief: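 qRT-PCR read-out of MYC transcript (Fluidigm TaqMan, housekeeping-normalized) after 48 h chemical exposure of HepaRG cells; eight concentrations, top 100 uM, half-log steps. Bidirectional curve fitting against 0.5% DMSO vehicle baseline.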

[8] = read-out: matrix metalloproteinase-3 (MMP3), MMP3 (gene 4314); experiment: LTEA_HepaRG_MMP3: Life Technologies and Expression Analysis (LTEA) Assay for matrix metalloproteinase-3 (MMP3) using HepaRG (AID 2283519)
Method in brief: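 Fluidigm-based TaqMan qRT-PCR, normalized to ACTB, GAPDH and POLR2A and fitted bidirectionally versus 0.5% DMSO, measured transcript levels. Treatment: duplicate 48 h exposures of HepaRG cells, ~100,000/well, to eight half-log concentrations topping at 100 uM.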

[9] = read-out: Paternally Expressed 10 (PEG10), PEG10 (gene 23089); experiment: LTEA_HepaRG_PEG10: Life Technologies and Expression Analysis (LTEA) Assay for Paternally Expressed 10 (PEG10) using HepaRG (AID 2283520);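 as to AC50: PEG10 transcript by qRT-PCR normalised to ACTB GAPDH and POLR2A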
Method in brief: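 After 48 h exposure of differentiated HepaRG cells (0.5% DMSO vehicle, eight concentrations up to 100 uM, duplicates), PEG10 mRNA was measured by TaqMan qRT-PCR. Values were normalised to endogenous control genes and analysed bidirectionally against vehicle.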

[10] = read-out: Nuclear factor NF-kappa-B p105 subunit (Homo sapiens) (UniProt P19838); experiment: LTEA_HepaRG_NFKB1: Life Technologies and Expression Analysis (LTEA) Assay for Nuclear Factor Kappa B Subunit 1 (NFKB1) using HepaRG (AID 2283521)
Method in brief: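 Differentiated human HepaRG cells were exposed for 48 h in serum-free induction medium to eight concentrations (top 100 uM, half-log steps, 0.5% DMSO), in duplicate. NFKB1 mRNA was measured by TaqMan qRT-PCR, normalized to ACTB/GAPDH/POLR2A, and fitted bidirectionally against DMSO.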

[11] = read-out: Protein phosphatase 2A (PPP2R4), PTPA (gene 5524); experiment: LTEA_HepaRG_PPP2R4: Life Technologies and Expression Analysis (LTEA) Assay for Protein phosphatase 2A (PPP2R4) using HepaRG (AID 2283522)
Method in brief: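 Using HepaRG cultures maintained in 0.5% DMSO, chemicals are tested 48 h at up to 100 uM in duplicate. Induction or suppression of PPP2R4 mRNA, measured by qRT-PCR, is fitted bidirectionally against the vehicle baseline.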

[12] = read-out: Phosphatase and tensin (PTEN), PTEN (gene 5728); experiment: LTEA_HepaRG_PTEN: Life Technologies and Expression Analysis (LTEA) Assay for Phosphatase and tensin (PTEN) using HepaRG (AID 2283523)
Method in brief: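 Read-out: TaqMan qRT-PCR of PTEN transcript, normalized to three housekeeping genes, fitted in both directions against 0.5% DMSO. Differentiated human HepaRG cultures received chemicals for 48 h, eight-point half-log series topping at 100 uM.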

[13] = read-out: solute carrier (SLC22A1), SLC22A1 (gene 6580); experiment: LTEA_HepaRG_SLC22A1: Life Technologies and Expression Analysis (LTEA) Assay for solute carrier (SLC22A1) using HepaRG (AID 2283524)
Method in brief: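 Transcript level of SLC22A1 quantified by qRT-PCR (normalized to three housekeeping genes) after 48 h chemical exposure of HepaRG cells, eight concentrations up to 100 µM, half-log steps, 0.5% DMSO vehicle. Gain or loss relative to DMSO fitted bidirectionally.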

[14] = read-out: Pyruvate Dehydrogenase Kinase 4 (PDK4), PDK4 (gene 5166); experiment: LTEA_HepaRG_PDK4: Life Technologies and Expression Analysis (LTEA) Assay for Pyruvate Dehydrogenase Kinase 4 (PDK4) using HepaRG (AID 2283525)
Method in brief: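 Readout is qRT-PCR of PDK4 transcript, normalized to three housekeeping genes, with bidirectional fitting against 0.5% DMSO vehicle. Differentiated HepaRG cells were treated 48 h in serum-free induction medium, duplicate wells, eight-point half-log series topping at 100 uM.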

[15] = read-out: NAD(P)H dehydrogenase [quinone] 1 (NQO1), NQO1 (gene 1728); experiment: LTEA_HepaRG_NQO1: Life Technologies and Expression Analysis (LTEA) Assay for NAD(P)H dehydrogenase [quinone] 1 (NQO1) using HepaRG (AID 2283526)
Method in brief: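 In this assay, gene expression is read by qRT-PCR after 48 h exposure of HepaRG cells to eight concentrations (max 100 uM, half-log) in 0.5% DMSO. Each chemical runs in duplicate, and activity is scored relative to vehicle.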

[16] = read-out: Nuclear factor erythroid 2-related factor 2 (Homo sapiens) (UniProt Q16236); experiment: LTEA_HepaRG_NFE2L2: Life Technologies and Expression Analysis (LTEA) Assay for Nuclear factor erythroid 2-related factor 2 (NFE2L2) Transcription Factor using HepaRG (AID 2283527)
Method in brief: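 NFE2L2 transcript level was read by qRT-PCR (housekeeping ACTB/GAPDH/POLR2A normalisation) after 48 h chemical treatment of HepaRG in serum-free induction medium. Duplicate 8-point half-log curves, top 100 uM, 0.5% DMSO vehicle; up- or down-regulation fitted against vehicle.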

[17] = read-out: succinate dehydrogenase complex iron sulfur subunit B (SDHB), SDHB (gene 6390); experiment: LTEA_HepaRG_SDHB: Life Technologies and Expression Analysis (LTEA) Assay for succinate dehydrogenase complex iron sulfur subunit B (SDHB) using HepaRG (AID 2283528)
Method in brief: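 HepaRG, 48 h exposure, 8-pt half-log series from 100 uM in 0.5% DMSO, duplicates. Readout: SDHB mRNA by Fluidigm qRT-PCR vs housekeeping genes; bidirectional fit relative to DMSO.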

[18] = read-out: Signal transducer and activator of transcription 3 (Homo sapiens) (UniProt P40763); experiment: LTEA_HepaRG_STAT3: Life Technologies and Expression Analysis (LTEA) Assay for Signal transducer and activator of transcription (STAT3) using HepaRG (AID 2283529)
Method in brief: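 STAT3 transcript quantified by qRT-PCR against three housekeeping genes (ACTB, GAPDH, POLR2A), fitted both directions relative to DMSO. HepaRG cultures exposed 48 h to eight half-log concentrations, top 100 uM, 0.5% DMSO, serum-free induction medium.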

[19] = read-out: solute carrier (SLCO1B1), SLCO1B1 (gene 10599); experiment: LTEA_HepaRG_SLCO1B1: Life Technologies and Expression Analysis (LTEA) Assay for solute carrier (SLCO1B1) using HepaRG (AID 2283530)
Method in brief: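 SLCO1B1 transcript read by qRT-PCR (Fluidigm arrays), normalized to three housekeeping genes, after 48 h chemical exposure of HepaRG cells; bidirectional concentration-response fitting versus 0.5% DMSO baseline. Eight-point half-log series, maximum 100 uM.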

[20] = read-out: sulfotransferase 2A1 (SULT2A1), SULT2A1 (gene 6822); experiment: LTEA_HepaRG_SULT2A1: Life Technologies and Expression Analysis (LTEA) Assay for sulfotransferase 2A1 (SULT2A1) using HepaRG (AID 2283531)
Method in brief: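 HepaRG, 48 h chemical exposure, 8-pt half-log curve from 100 uM in 0.5% DMSO, duplicates. Readout: TaqMan qRT-PCR of SULT2A1 mRNA, housekeeping-normalized. Bidirectional fit vs DMSO baseline.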

Measured: AC50

Sequence of Nuclear factor erythroid 2-related factor 2 (Homo sapiens) (Q16236 whole entry, looked up): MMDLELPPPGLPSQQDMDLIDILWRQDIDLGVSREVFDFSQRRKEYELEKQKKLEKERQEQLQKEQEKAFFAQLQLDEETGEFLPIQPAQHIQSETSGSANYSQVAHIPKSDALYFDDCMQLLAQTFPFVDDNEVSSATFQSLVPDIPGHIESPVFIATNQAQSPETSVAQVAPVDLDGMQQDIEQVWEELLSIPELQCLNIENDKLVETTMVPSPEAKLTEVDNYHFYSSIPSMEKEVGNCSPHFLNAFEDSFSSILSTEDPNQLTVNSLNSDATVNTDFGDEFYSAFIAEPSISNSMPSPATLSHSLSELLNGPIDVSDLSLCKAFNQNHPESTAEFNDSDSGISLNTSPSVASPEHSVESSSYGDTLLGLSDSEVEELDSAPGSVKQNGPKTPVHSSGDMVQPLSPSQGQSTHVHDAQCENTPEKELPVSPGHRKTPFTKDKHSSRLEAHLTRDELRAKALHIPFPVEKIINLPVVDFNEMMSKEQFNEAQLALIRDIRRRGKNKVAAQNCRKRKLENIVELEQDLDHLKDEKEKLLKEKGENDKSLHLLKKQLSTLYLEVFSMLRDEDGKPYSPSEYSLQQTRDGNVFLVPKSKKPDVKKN
Sequence of Signal transducer and activator of transcription 3 (Homo sapiens) (P40763 whole entry, looked up): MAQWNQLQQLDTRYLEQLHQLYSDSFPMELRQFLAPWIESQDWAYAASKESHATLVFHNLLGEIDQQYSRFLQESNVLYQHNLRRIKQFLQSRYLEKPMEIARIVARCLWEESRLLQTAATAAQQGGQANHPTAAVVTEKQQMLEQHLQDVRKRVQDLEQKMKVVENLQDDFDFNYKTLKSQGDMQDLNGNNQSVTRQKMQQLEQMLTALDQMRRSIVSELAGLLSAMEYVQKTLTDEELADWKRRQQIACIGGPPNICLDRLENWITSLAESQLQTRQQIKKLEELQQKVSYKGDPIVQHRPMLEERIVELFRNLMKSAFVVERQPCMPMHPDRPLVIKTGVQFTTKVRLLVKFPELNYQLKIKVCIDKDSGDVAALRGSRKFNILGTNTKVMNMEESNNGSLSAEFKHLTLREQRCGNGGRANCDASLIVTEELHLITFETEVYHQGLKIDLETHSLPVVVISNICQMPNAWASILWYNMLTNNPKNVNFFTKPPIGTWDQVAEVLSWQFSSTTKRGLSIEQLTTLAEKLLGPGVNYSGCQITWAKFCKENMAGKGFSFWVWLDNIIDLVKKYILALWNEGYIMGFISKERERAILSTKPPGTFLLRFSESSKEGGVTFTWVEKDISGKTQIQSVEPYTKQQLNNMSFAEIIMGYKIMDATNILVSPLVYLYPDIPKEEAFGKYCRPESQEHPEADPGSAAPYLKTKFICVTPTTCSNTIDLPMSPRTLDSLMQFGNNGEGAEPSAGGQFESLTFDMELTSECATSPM
Sequence of Nuclear factor NF-kappa-B p105 subunit (Homo sapiens) (P19838 whole entry, looked up): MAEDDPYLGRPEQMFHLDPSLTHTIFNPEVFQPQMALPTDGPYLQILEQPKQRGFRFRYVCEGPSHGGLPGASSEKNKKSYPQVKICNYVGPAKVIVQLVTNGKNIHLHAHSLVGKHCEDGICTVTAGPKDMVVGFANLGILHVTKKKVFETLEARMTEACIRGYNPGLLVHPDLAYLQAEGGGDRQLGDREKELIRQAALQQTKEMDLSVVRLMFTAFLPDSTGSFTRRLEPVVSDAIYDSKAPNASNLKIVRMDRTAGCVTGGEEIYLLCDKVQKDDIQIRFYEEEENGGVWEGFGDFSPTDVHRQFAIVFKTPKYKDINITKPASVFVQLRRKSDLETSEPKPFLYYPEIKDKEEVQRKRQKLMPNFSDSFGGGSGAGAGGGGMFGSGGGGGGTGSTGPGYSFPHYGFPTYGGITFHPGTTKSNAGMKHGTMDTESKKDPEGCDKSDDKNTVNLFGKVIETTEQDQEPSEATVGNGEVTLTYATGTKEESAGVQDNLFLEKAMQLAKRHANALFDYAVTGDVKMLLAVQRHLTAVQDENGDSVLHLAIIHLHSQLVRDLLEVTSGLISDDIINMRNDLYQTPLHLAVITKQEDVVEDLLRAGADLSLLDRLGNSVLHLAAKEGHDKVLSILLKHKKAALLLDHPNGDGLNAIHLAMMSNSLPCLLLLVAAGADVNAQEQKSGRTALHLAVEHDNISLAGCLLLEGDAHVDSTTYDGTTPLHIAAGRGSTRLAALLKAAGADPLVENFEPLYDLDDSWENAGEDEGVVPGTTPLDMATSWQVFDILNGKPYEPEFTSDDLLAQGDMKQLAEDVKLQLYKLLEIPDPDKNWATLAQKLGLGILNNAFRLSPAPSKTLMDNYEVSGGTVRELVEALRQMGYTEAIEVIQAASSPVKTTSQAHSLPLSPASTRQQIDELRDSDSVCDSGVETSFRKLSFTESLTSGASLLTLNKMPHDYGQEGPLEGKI

CCCCOCCOCCO
inactive: all assays above

C#C[C@]1(O)CC[C@H]2[C@@H]3CCc4cc(O)ccc4[C@H]3CC[C@@]21C
not listed: [13]
inactive: all other assays above

C[C@]12CC[C@@H]3c4ccc(O)cc4CC[C@H]3[C@@H]1CC[C@@H]2O
active: [9] 10.6 µM | [13] 50 µM | [20] 50 µM
not listed: [10]
inactive: all other assays above

CC/C(=C(\c1ccccc1)c1ccc(OCCN(C)C)cc1)c1ccccc1
inactive: [1] | [3] | [4] | [5] | [7] | [10] | [11] | [12] | [14] | [15] | [16] | [17] | [19] | [20]
active: [1] 11.2 µM | [2] 74.6 µM and 89.2 µM | [3] 93.9 µM | [4] 76.5 µM | [6] 75 µM and 50 µM | [7] 85.6 µM | [8] 86.1 µM and 92.9 µM | [9] 53.8 µM and 94 µM | [10] 81.9 µM | [12] 93.3 µM | [13] 42.3 µM and 15.8 µM | [14] 69.2 µM | [15] 79.9 µM | [16] 77.1 µM | [17] 81.1 µM | [18] 60.3 µM and 95.8 µM | [19] 45.8 µM | [20] 74.6 µM

COC(=O)c1ccc(C(=O)OC)cc1
inactive: all assays above

O=C(c1ccc(OCCN2CCCCC2)cc1)c1c(-c2ccc(O)cc2)sc2cc(O)ccc12
inactive: [1] | [3] | [5] | [7] | [8] | [10] | [15] | [16]
active: [2] 82.6 µM | [4] 80.4 µM | [6] 78.7 µM | [9] 65.9 µM | [11] 50 µM | [12] 77.9 µM | [13] 80 µM | [14] 50 µM | [17] 9.92 µM | [18] 50 µM | [19] 68.7 µM | [20] 50 µM

C=C(C)C(N)=O
inactive: all assays above
